Compound activity (PubChem BioAssay)
In the library only some 2.2% were active in any assay of this set; here they are far more common.
miR122 inh = blocks miR-122 activity in Huh7 sensor cells. 340,000 tested, 0.3% active. AID 602342. activation (reporter increase), % at 12.5 µM. Huh7 miR-122 Renilla luciferase sensor, 48 h; neutral wells = 0, positive control = 100;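 active means mean replicate activation score at least 90 and every replicate individually at or above 90; inconclusive means only one of the two criteria met; inactive means neither criterion met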;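 further: higher luciferase means less miR-122 activity so hits act as miR-122 inhibitors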
C2C12 statin = suppressors of simvastatin-induced myotoxicity in C2C12 myotubes; ATP luminescence, 48 h; scaled: DMSO 0, geranylgeraniol control 100; rescue of ATP level, % at 7.49 µM; 330,000 tested, 0.78% active; AID 602340;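 active means mean ATP rescue above about 67%, or every replicate alone reaching that limit, limit read from the data, passing the limit was not always enough; inconclusive means no clear call, values can overlap the other calls; inactive means mean under the limit and some replicate under it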;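 further: myotubes were challenged with 10 µM simvastatin during compound exposure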
PGC1a acetyl inh = lowers PGC1a acetylation signal in U2OS cells; 350,000 tested, 0.17% active; AlphaScreen anti-acetyl-lysine; with virally co-expressed GCN5 acetyltransferase; inhibition, % at 15.6 µM; AID 651687;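 active means every replicate shows inhibition of at least 40%; inconclusive means mean inhibition at least 40% but some replicate below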;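 further: 0% = neutral control wells and 100% = positive control wells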
PvdQ inh = blocks Pseudomonas aeruginosa PvdQ acylase activity; purified PvdQ acylase, fluorescence plate reader; inhibition, % at 10 µM; 340,000 tested, 0.063% active; AID 488965; in the data active means inhibition above about 30%, passing the limit was not always enough; inconclusive means no clear call, values can overlap the other calls;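 further: 0% = vehicle neutral wells and 100% = reference inhibitor wells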
DENV2 CPE rescue = protects cells from dengue virus 2 cytopathic effect; DENV2-infected cells, cytopathic effect rescue, plate reader; CPE inhibition, % at 9.99 µM; 350,000 tested, 1.7% active; AID 651640; in the data active means CPE inhibition above about 20%, passing the limit was not always enough; inconclusive means no clear call, values can overlap the other calls; tested in BHK-21 cells;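 further: 0% = median of neutral control wells and 100% = median of positive control wells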
An asterisk follows results filed as active; ? = inconclusive; . = no result shown; ! = repeats disagree; [ ] = another dose, or the depositor's remark.

SMILES	miR122 inh	C2C12 statin	PGC1a acetyl inh	PvdQ inh	DENV2 CPE rescue
OC[C@@H]1[C@H](c2ccc(/C=C/c3ccccc3)cc2)[C@H]2CN(CCC(F)(F)F)CCCCN12	-27[16.7 µM]	.	-67	.	0
O=C(NCC[C@@H]1CC[C@@H](NS(=O)(=O)c2cccc(F)c2)[C@@H](CO)O1)Nc1cc(F)ccc1F	.	-4	-15	.	24*
Cc1ccc(NC(=O)c2cc3c(s2)CCCC3)cc1S(=O)(=O)Nc1ccccc1Cl	89	.	.	22	.
COc1cccc(CN2CC3(C2)CN(C(=O)C2CC2)[C@H](CO)c2c3c3ccc(OC)cc3n2C)c1	.	.	-4	.	-4
C[C@H](CO)N1C[C@H](C)[C@H](CN(C)Cc2ccc(C(=O)Nc3ccccc3N)cc2)Oc2c(NC(=O)Nc3ccc(F)cc3)cccc2C1=O	.	.	-11	.	36*
O=C(C[C@H]1CC[C@@H]2[C@H](COC[C@H](O)CN2Cc2ccc(F)cc2)O1)NCc1ccncn1	1[16.7 µM]	0	7	.	27*
C[C@H](NC(=O)C[C@H]1C[C@@H]2c3cc(NC(=O)C4CCOCC4)ccc3O[C@@H]2[C@H](CO)O1)c1ccccc1	5[16.7 µM]	-6	1	.	13
C[C@@H]1CN([C@@H](C)CO)C(=O)c2cc(-c3cncnc3)cnc2O[C@@H]1CN(C)C(=O)Nc1ccc2c(c1)OCO2	4[16.7 µM]	-9	3	.	-3
Cc1ccc(N(C(=O)c2nsc(Cl)c2Cl)C(C(=O)NC2CCCC2)c2ccc(O)cc2)cc1C (centres undefined)	.	.	.	-9	84*
Cc1cc(NC(=O)COC(=O)C2CCN(S(=O)(=O)c3c(Cl)cccc3Cl)CC2)no1	6	109*	-4	-13	.
COc1cccc(OC)c1OCCNCCO	0	.	8	-14	.
CC(C)(C)OC(=O)C[C@@H]1C/C=C\C[C@H](CC(=O)NCCO)C(=O)N2CCC[C@H]2COC1=O	-6	0	7	6	83*
CCC(=O)N1CC2(C1)CN(C(=O)c1ccccn1)[C@@H](CO)c1c2c2ccc(OC)cc2n1C	.	.	4	.	8
O=C(C1CCCCC1)N1CC[C@@H]2[C@H]1c1cc(Br)ccc1N[C@@H]2CO	-1[16.7 µM]	10	-5	.	-1
C[C@@H]1CN([C@H](C)CO)C(=O)c2cc(-c3cccc(C#N)c3)cnc2O[C@@H]1CN(C)Cc1cccnc1	-3[16.7 µM]	19	-7	.	1
O=C(Nc1ccc(Cl)c(Cl)c1)N[C@@H]1CC[C@@H](CCn2cc(C3CC3)nn2)O[C@H]1CO	.	0	-1	.	1
CC(=O)N1[C@H](CO)[C@H](c2ccccc2)[C@@H]1CN(C)S(=O)(=O)c1ccccc1	-17[16.7 µM]	11	-1	.	4
CCN1[C@@H]2c3ccc(C4=CCCC4)c(=O)n3C[C@H]1[C@H](CO)[C@H]2C(=O)N[C@@H](C)c1ccccc1	-3[16.7 µM]	-12	15	.	-7
O=C(Nc1c(C(=O)N2CCN(c3ccccn3)CC2)oc2ccccc12)c1ccc([N+](=O)[O-])cc1	143*	-24	.	-14	1
Cc1noc(C)c1S(=O)(=O)Nc1ccc2c(c1)C(=O)N([C@@H](C)CO)C[C@@H](C)[C@@H](CN(C)S(=O)(=O)c1c(C)noc1C)O2	1[16.7 µM]	-14	-4	.	.
Cc1noc(C)c1S(=O)(=O)Nc1ccc2c(c1)C(=O)N([C@@H](C)CO)C[C@H](C)[C@@H](CN(C)Cc1ccc(C(=O)O)cc1)OCCCC[C@H](C)O2	2[16.7 µM]	.	-5	.	34*
O=C(Nc1ccc(Br)cc1F)C1CCN(c2nnc(-n3cccc3)s2)CC1	3	10	.	-17	26*
COc1ccc(NC(=O)N(C)C[C@@H]2Oc3ncc(C#Cc4ccc(F)cc4)cc3C(=O)N([C@H](C)CO)C[C@@H]2C)cc1	-9[16.7 µM]	12	15	.	63*
CCOCCCNc1nc2c(c(=O)n(C)c(=O)n2C)n1CCCc1ccccc1	3	-6	40*	-7	.
CCCCc1cc(=O)oc2cc(OCc3nn[nH]n3)ccc12	-3	16	4	-11	-3
SMILES	miR122 inh	C2C12 statin	PGC1a acetyl inh	PvdQ inh	DENV2 CPE rescue
COc1ccccc1C(=O)NCCC(=O)N1CCN(C(=O)c2ccco2)CC1	-1	-1	.	-6	?
CCOC(=O)C1CCN(c2nc(C)cc(C)c2C#N)CC1	.	.	.	-4	-4
CC(=O)Nc1cc(S(=O)(=O)Nc2ccccc2)c(C)cc1C	36	5	5	-15	.
COc1ccc(CN(C)C[C@H]2Oc3ccc(NC(=O)C4CCCCC4)cc3C(=O)N([C@@H](C)CO)C[C@H]2C)cc1	13[16.7 µM]	20	-5	.	25*
CCC(C)(NC(=O)c1ccc(=O)[nH]c1)C(=O)NC1CCCC1 (centres undefined)	-4	92*	-1	-1	-9
[O-]/C(=C(\C(=S)NCc1ccccc1)[n+]1ccccc1)c1ccc(Cl)s1	173*	4	.	-2	-4
CCOC(=O)CSc1nc2ccccc2c(=O)n1CC1CCCC1	-2	-2	-5	-1	.
C[C@H](CO)N1C[C@H](C)[C@@H](CN(C)Cc2ccccc2)Oc2c(NC(=O)C3CC3)cccc2C1=O	91*!	7	-34	1	14
COc1ccccc1-c1cn(CC[C@H]2CC[C@H](NC(=O)c3ccccc3F)[C@H](CO)O2)nn1	.	13	0	.	0
CC(=O)OC12CC3CC(C1)C(=NO)C(C3)C2	-9	94*	1	-16	.
N#Cc1ccc(-c2ccc([C@H]3[C@H](CO)N4CCCCN(S(=O)(=O)c5ccccc5)C[C@@H]34)cc2)cc1	9[16.7 µM]	.	2	.	34*
CC1=C([C@H](O)c2ccccc2)[C@H](CO)n2c(=O)n(-c3ccccc3)c(=O)n2C1	.	.	12	.	2
CO[C@@H]1CN(C)C(=O)c2ccc(NC(=O)NC3CCCCC3)cc2OC[C@@H](C)N(C(=O)NC2CCCCC2)C[C@H]1C	13[16.7 µM]	-9	6	.	3
CN1C(=O)CC(N2CCN(C(c3ccccc3)c3ccccc3)CC2)C1=O (centres undefined)	-8	.	5	-9	.
C[C@H](O)C#Cc1ccc([C@H]2[C@@H](CO)N3CCCCN(CC4CCOCC4)C[C@@H]23)cc1	17[16.7 µM]	.	3	.	-3
COc1ccccc1N1Cc2ccc(OC)c(OC)c2C1=O	1	10	14	-16	5
CNC[C@H]1OCc2ccccc2-c2ccccc2C(=O)N([C@H](C)CO)C[C@@H]1C	.	-10	1	.	0
Cc1ccc(S(=O)(=O)N(C)C[C@H]2OCCCC[C@@H](C)Oc3ccc(NC(=O)NC(C)C)cc3C(=O)N([C@@H](C)CO)C[C@H]2C)cc1	9[16.7 µM]	.	-11	.	12
Cc1ccc(NC2CCCN(C(=O)c3ccoc3C)C2)cc1C (centres undefined)	-1	8	-13	-2	28*
O=C(C1CCC1)N1CCCCN2[C@H](CO)[C@H](c3ccc(C#CC4CCCC4)cc3)[C@H]2C1	-25[16.7 µM]	.	-10	.	3
